# Assay outcomes as filed in PubChem BioAssay.
# PLK1 PBD inh = inhibitors of human PLK1 polo-box domain binding; Plk1 PBD binding of FITC phosphopeptide, fluorescence polarization; Potency, µM, hits mostly inhibitors; hit rate 2.8% among 360,000; AID 720504; also: series mostly up to about 57 µM; nearly all actives have a fitted effect of over 65% in size
# TSHR antagonist = antagonists of human thyroid stimulating hormone receptor; TSHR-expressing cells, TSH-stimulated cAMP HTRF, 2 h; stronger effect = lower value; activity change, negative = inhibition, % at 11.5 µM; hit rate 0.2% among 330,000;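 active = activity change below a set negative limit, meaning inhibition stronger than a set level, cut at about -70% in these data; inconclusive = activity change between two set negative limits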
# Target sequence (P16473 whole entry, looked up): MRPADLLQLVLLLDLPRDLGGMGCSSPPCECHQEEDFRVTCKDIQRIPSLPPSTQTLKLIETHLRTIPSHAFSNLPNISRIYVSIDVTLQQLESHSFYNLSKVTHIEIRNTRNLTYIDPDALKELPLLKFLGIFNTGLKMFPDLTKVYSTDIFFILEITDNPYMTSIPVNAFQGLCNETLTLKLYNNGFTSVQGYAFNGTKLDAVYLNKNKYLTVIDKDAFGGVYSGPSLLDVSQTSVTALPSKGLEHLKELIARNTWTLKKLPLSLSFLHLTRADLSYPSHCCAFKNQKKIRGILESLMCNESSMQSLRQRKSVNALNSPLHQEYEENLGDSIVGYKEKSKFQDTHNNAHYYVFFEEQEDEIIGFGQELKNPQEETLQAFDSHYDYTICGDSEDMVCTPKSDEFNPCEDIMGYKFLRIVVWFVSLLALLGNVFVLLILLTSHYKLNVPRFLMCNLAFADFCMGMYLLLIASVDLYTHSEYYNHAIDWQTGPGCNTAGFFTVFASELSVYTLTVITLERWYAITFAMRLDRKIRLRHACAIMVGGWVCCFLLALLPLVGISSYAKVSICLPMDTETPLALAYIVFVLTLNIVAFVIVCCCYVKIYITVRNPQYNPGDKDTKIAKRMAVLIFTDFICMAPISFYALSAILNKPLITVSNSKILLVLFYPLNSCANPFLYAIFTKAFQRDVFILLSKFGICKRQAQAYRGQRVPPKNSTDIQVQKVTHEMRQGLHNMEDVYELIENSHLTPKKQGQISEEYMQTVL
#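 TSHR-expressing cells, 200/well, pre-treated with compound, then stimulated with EC80 TSH (4nM final) for 2 hours at 37 deg C. cAMP measured by competitive HTRF: anti-cAMP cryptate antibody in lysis buffer plus cAMP-d2, read after 30 minutes at room temperature.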
# Vif-APOBEC3G blk = blocks the Vif interaction with human APOBEC3G; Q9HC16; hit rate 0.076% among 410,000; Potency, µM (highest dose often 46.1 µM), hits mostly inhibitors; HeLa A3G-eYFP + Vif (tagged APOBEC3G with the HIV-1 protein that degrades it), YFP fluorescence, overnight; also: nearly all actives have a fitted effect of over 60% in size
#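 Read-out is eYFP fluorescence (Ex 488/Em 500-530) from Vif-expressing HeLa A3G-eYFP cells; more signal means A3G escaped Vif-mediated degradation. Cells plated overnight, compound pinned in, incubated overnight at 37 deg C.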
# VDR inh = vitamin D3 receptor (human) inhibition. P11473. VDR-SRC2-3 peptide fluorescence polarization, 2 h. Potency, µM, usual class: inhibitors. hit rate 0.93% among 400,000. AID 504847
#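 Two reagent solutions held at 4 deg C in the dark were dispensed, compounds pinned at 23 nl, and the mixture incubated 2 h at room temperature. Read-out: fluorescence polarization of VDR–SRC2-3 peptide binding.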
# Vif-A3F inh = inhibitors of Vif-A3F interaction. HeLa A3F-eYFP + Vif (tagged APOBEC3F with the HIV-1 protein that degrades it), YFP fluorescence increase. Potency, µM (top dose mostly 46.1 µM). hit rate 0.2% among 390,000. AID 602313; also: nearly all actives have a fitted effect of over 65% in size
#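 HeLa cells stably expressing Vif plus C-terminally eYFP-tagged A3F were seeded, incubated overnight at 37 deg C, dosed with compound, incubated overnight again at 37 deg C. Yellow fluorescence (Ex 488/Em 500-530) reported blocked Vif-mediated A3F-eYFP degradation.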
# Numbers stand for hits; 0 = inactive; ? = inconclusive; - = no result shown. This is a sample that favours compounds with a hit; in the whole collection about 3.1% have one here. Unless noted, calls follow the shape of the dose curve; as a rule, active = well fitted curve in the direction sought with a large enough effect; inconclusive = small, poorly fitted or top-dose-only effect, or another doubt; inactive = no such curve, though single readings can be large; an effect the other way counts as inactive or inconclusive.
SMILES,PLK1 PBD inh,TSHR antagonist,Vif-APOBEC3G blk,VDR inh,Vif-A3F inh
COc1cc(/C=N/NC(=O)CC#N)cc(Br)c1O,11µM,0,0,?,0
CCOc1ccccc1C(=O)Nc1c(NC)c2ccccc2oc1=O,-,-,0,0,0
Cc1noc(C)c1-c1ccc2ncnc(NC3CCNCC3)c2c1,-,-,-,45µM,-
O=C(Nc1nc(-c2ccccc2)cs1)c1ccc(Br)o1,29.9µM,0,?,?,0
COc1ccc(F)cc1S(=O)(=O)NCCc1csc2nc(-c3cccc(C)c3)nn12,-,-,0,0,0
O=S(=O)(c1ccccc1C(F)(F)F)N1CCN(c2nc(-c3ccccc3)nc3ccccc23)CC1,-,-,0,0,-
COc1ccc2c(CCNC(N)=S)c[nH]c2c1,19µM,0,0,?,0
CC(=O)N1c2ccc(S(=O)(=O)NCCC(=O)NCc3ccc(F)cc3)cc2CC1C (stereo not given),29.9µM,0,0,?,0
CCCCNc1c(-c2cccc(-c3ccc(OC)cc3)c2)nc2ccc(C)cn12,0,-83.5,0,0,0
CC(C)Oc1ccc(CNCC2(O)CCOC(C)(C)C2)cc1 (stereo not given),30µM,0,0,0,-
Cc1noc(C)c1-c1ccc2ncnc(NC3CC3)c2c1,-,-,-,0,-
CCc1ccc2[nH]c3nc(SCCN4CCOCC4)nnc3c2c1,23.8µM,0,0,?,0
COc1cccc(C(=O)NN/C(C)=C/C(=O)C(F)(F)C(F)(F)C(F)(F)F)c1,26.7µM,0,0,?,0
O=C(NNc1ccccc1[N+](=O)[O-])Nc1ccccc1,0,0,0,?,0
COc1ccc(N(CC(=O)Nc2ccccc2C)S(=O)(=O)c2ccccc2[N+](=O)[O-])c(OC)c1,7.5µM,0,0,?,0
COc1ccc(-c2nc(CSCC(=O)NCCCN3CCCC3=O)c(C)o2)cc1OC,21µM,0,0,0,0
COc1ccc(CNC(=O)CCNS(=O)(=O)c2ccc(Br)s2)cc1,29.9µM,0,0,0,0
CC(=O)N1CCc2cc(S(=O)(=O)CCC(=O)Nc3ccccc3F)ccc21,23.8µM,0,0,0,0
COc1ccc(C(=S)N2CCN(c3ccccc3C)CC2)cc1OC,24µM,-,0,?,0
O=C(C[n+]1cc(Br)cc2ccccc21)c1ccc(O)c(O)c1,-,-,0,-,-
O=C1COc2cc(S(=O)(=O)CCC(=O)NC3CCCCC3)c(Cl)cc2N1,-,-,0,0,0
CN(C)c1ccc(/C=C2\C(=O)/C(=C/c3ccc(N(C)C)cc3)c3ccccc32)cc1,-,-,0,-,-
O=C(CCCC[C@@H]1SC[C@H]2NC(=O)N[C@H]12)Nc1ccc(C(=O)O)cc1,-,-,-,0,-
O=C(Oc1ccc(Br)cc1C(=S)N1CCOCC1)c1ccc([N+](=O)[O-])cc1[N+](=O)[O-],5.97µM,0,0,?,0
O=C(/C=C/c1ccc(O)c(O)c1)c1ccccc1O,0,0,0,0,?
SMILES,PLK1 PBD inh,TSHR antagonist,Vif-APOBEC3G blk,VDR inh,Vif-A3F inh
O=C(Nc1cc(S(=O)(=O)Nc2ccc(Cl)cc2)ccc1O)c1ccc(S(=O)(=O)N2CCCCCC2)cc1,11.9µM,0,0,?,?
COc1ccc(C2CC(c3ccccc3)Oc3ccc(C(C)(C)C)cc32)cc1 (stereo not given),-,-,0,0,-
Cc1ccc(CCNC(=O)C2CCN(S(=O)(=O)c3ccc4c(c3)CCC(=O)N4)CC2)cc1,0,0,0,0,0
CC(=O)c1sc(NC(=O)C2(F)C(F)(F)C(F)(F)C(F)(F)C(F)(F)C2(F)F)nc1C,?,-75,0,0,0
CCCS(=O)(=O)N1CC(=O)N(c2cccc(F)c2)C(C)(C(=O)NC2CCCCCC2)C1 (stereo not given),-,-,0,0,0
COc1cccc(CNC(=O)C(NS(=O)(=O)c2ccc3c(c2)oc(=O)n3C)C(C)C)c1 (stereo not given),-,-,0,0,0
CC(C)(C)n1ncc2c(=O)n(Cc3cc(F)ccc3Cl)cnc21,-,-,0,-,-
C=C1C2CC[C@]3(CCC4[C@@]5(C)CCC[C@@]4(CN(CCO)C5)[C@@H]3C2)[C@@H]1O (stereo not given in full),-,-,-,0,-
CCN(CC)C(=O)CSc1nc(C)cc(C)c1C#N,?,0,0,0,0
CCCNC(=O)C1(C)CCN(CCC(=O)c2ccc(Br)cc2)C1 (stereo not given),11µM,-,?,-,-
CCOC(=O)c1cc(C#N)c(Oc2cccc(C(F)(F)F)c2)nc1-c1ccccc1,24µM,0,0,0,0
CCCn1c2ccccc2c2cnn(CC(=O)NCC3CCN(Cc4ccc(F)cc4)CC3)c(=O)c21,-,-,0,0,0
COc1ccc(C2CC(c3ccccc3)Oc3cc4c(cc32)OCO4)cc1 (stereo not given),-,-,0,0,-
COc1ccc(Cn2c(NCC(C)C)nc3c2c(=O)n(C)c(=O)n3C)cc1,-,-,0,0,0
COc1ccc(/C=C/C(=O)c2ccc(C)s2)cc1,-,-,-,32µM,-
COc1ccc(/C=C/C(=O)c2cc(F)ccc2OC(=O)c2ccccc2)cc1OC,0,-,?,40µM,0
Cc1cc[n+](CC(=O)c2ccc(F)cc2)c2ccccc12,-,-,0,-,-
COc1ccc(/C=C(\CC(=O)O)c2nc3ccccc3o2)cc1,0,0,0,0,0
Oc1ccc(C(=S)N2CCCCC2)cc1,19µM,0,0,0,-
Cc1ccc(-c2[nH]ncc2CNCc2ccccc2)cc1,-,-,0,0,-
CCCOc1ccc2c3c(c(=O)oc2c1)CCCC3,7.5µM,0,0,0,0
Cc1ccccn1,-,-,-,0,-
COC(=O)c1cc(NC(=O)c2ccccc2)c(=O)oc1/C=C/Nc1ccc(Oc2ccccc2)cc1,0,0,?,0,8.9µM
Cc1cc[n+](-c2[nH]c(=O)sc2/C=N/N=C(\[O-])c2ccccc2)cc1,0,0,0,0,0
Cc1ccc(CNC(=O)C(=O)NCC(c2cccnc2)N2CCN(c3ccccc3F)CC2)cc1 (stereo not given),-,-,0,0,0
CC1=CC(=NOS(=O)(=O)c2ccc(C)cc2)CC(C)(C)C1,0,-,0,-,-
N#CC1=C2SCC(O)(c3ccccc3)N2C(=O)CC1c1ccccc1 (stereo not given),0,0,?,0,0
COc1cccc(CNC(=O)[C@H](C)NC(=O)C2CCN(S(=O)(=O)c3ccccc3)CC2)c1,27µM,0,0,?,0
